Reference: the supplement of paper PMC12067093, “Discovery and optimisation of a covalent ligand for TRIM25 and its application to targeted protein ubiquitination” (Chemical Science, 2025)
The full data set covers some 21,000 targets. This sample favours those with the largest changes.

Compound: Cc1cc(ccc1-c1ccccc1)C(=O)N1CCCN(CC1)C(=O)CCl [compound 10]
Assay: probe-labelled cysteine peptide fold change vs DMSO (competition) (log2 fold change); higher = less target engagement (more negative = stronger competition)
Conditions: THP-1, incubation time: 4 h
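Further: competitive profiling in live THP-1 cells: cysteine peptides tagged with an iodoacetamide desthiobiotin (IA-DTB) probe, intensity after compound treatment relative to DMSO-treated cells.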

Target	probe-labelled cysteine peptide fold change (10 µM)	probe-labelled cysteine peptide fold change (50 µM)
PRKDC_P78527_1335_CTVVVR (UniProt P78527)	0.00715	0.101
QDPR_P09417_161_GAVHQLCQSLAGK (UniProt P09417)	0.0328	0.165
PRMT5_O14744_622_KVWYEWAVTAPVCSAIHNPTGR (UniProt O14744)	-0.0156	0.0576
RCCD1_A6NED2_139_LPLLPCAR (UniProt A6NED2)	-1.01	-1.9
R3HCC1_Q9Y3T6_5_ALLCLDGVFLSSAENDFVHR (UniProt Q9Y3T6+R3HCC1)	0.242	0.0812
PRPF6_O94906_837_KCEHDPHVLLAVAK (UniProt O94906)	-0.315	0.18
PTPN11_Q06124_318_CNNSKPK (UniProt Q06124)	-0.31	-1.11
PSMC1_P62191_58_LPLVTPHTQCR (UniProt P62191)	-0.0192	0.104
PRKCQ_Q04759_193_QCNAAIHK (UniProt Q04759)	-0.474	-0.576
REPIN1_Q9BWE0_433+436_VHSGERPFACEECGR (UniProt Q9BWE0)	-0.108	-0.289
PRPF8_Q6P2Q9_2116_KFICISDLR (UniProt Q6P2Q9)	0.0139	0.129
RHOC_P08134_16_KLVIVGDGACGK<|>RHOA_P61586_16_KLVIVGDGACGK (UniProt P61586+P08134)	-0.0365	-0.193
PRKDC_P78527_373_GYGLFAGPCK (UniProt P78527)	-0.037	0.131
RGS14_O43566_183_ECLLAEAEGR (UniProt O43566)	-0.0353	0.16
PXN_P49023_505_ECFTPFVNGSFFEHDGQPYCEVHYHER (UniProt P49023)	0.192	0.386
RGPD3_A6NKT7_349_GEAGQNLLEMMACDR<|>RGPD1_P0DJD0_340_GEAGQNLLEMMACDR<|>RGPD2_P0DJD1_348_GEAGQNLLEMMACDR<|>RANBP2_P49792_348_GEAGQNLLEMMACDR<|>RGPD4_Q7Z3J3_349_GEAGQNLLEMMACDR (UniProt Q7Z3J3+P49792+P0DJD1+P0DJD0+A6NKT7)	-0.0339	0.0903
PUS7_Q96PZ0_319_CLMNFK (UniProt Q96PZ0)	-0.0229	-0.239

Target	probe-labelled cysteine peptide fold change (10 µM)	probe-labelled cysteine peptide fold change (50 µM)
RBM34_P42696_196_TVFVGNLPVTCNK (UniProt P42696)	0.0157	-0.186
PRPS1_P60891_41_KFSNQETCVEIGESVR (UniProt P60891)	0.0818	0.329
RARS_P54136_34_NCGCLGASPNLEQLQEENLK (UniProt P54136)	-0.247	-1.27
RAB29_O14966_127_CDLSPWAVSR (UniProt O14966)	-0.0495	0.0455
RNASEH1_O60930_191_AEIHAACK (UniProt O60930)	-0.0799	-0.155
QSOX1_O00391_110_AWRPALYLAALDCAEETNSAVCR (UniProt O00391)	-0.147	-0.174
RB1CC1_Q8TDY2_603_VPLLCDFEPLHQHVLALHNLVK (UniProt Q8TDY2)	-0.156	-1.09
RANBP2_P49792_707_AEDIENDALSPEEQEECK (UniProt P49792)	0.0365	0.0945
RABEPK_Q7Z6M1_36_VGHSCSYLPPVGNAK (UniProt Q7Z6M1)	-0.218	-0.0672
PSMD11_O00231_202_TTANAIYCPPK (UniProt O00231)	0.077	0.248
RNF114_Q9Y508_160_NFDQEGLVEHCK (UniProt Q9Y508)	0.0873	0.126
RANBP9_Q96S59_707_QPPLALAMGQATQCLGLMAR (UniProt Q96S59)	0.193	0.216
PRKD2_Q9BZL6_169_CDGCGLNYHK (UniProt Q9BZL6)	-0.0725	0.00149
PRR14L_Q5THK1_1483_DTESCTSPCLLGAPR (UniProt Q5THK1)	-0.528	-1.12
RASSF5_Q8WWW0_225_NCLGMK (UniProt Q8WWW0)	-0.275	-0.844
RGPD3_A6NKT7_537_SWWDAVCTLIHR<|>RGPD8_O14715_537_SWWDAVCTLIHR<|>RGPD1_P0DJD0_528_SWWDAVCTLIHR<|>RGPD2_P0DJD1_536_SWWDAVCTLIHR<|>RANBP2_P49792_536_SWWDAVCTLIHR<|>RGPD4_Q7Z3J3_537_SWWDAVCTLIHR<|>RGPD6_Q99666_537_SWWDAVCTLIHR (UniProt Q7Z3J3+P49792+P0DJD1+Q99666+P0DJD0+O14715+A6NKT7)	-0.451	-0.14
